The source of these data is ChEMBL document CHEMBL3988442, “University of Dundee, Small-Polar-MMV Screening Library” (2021).

Chain of Sialic acid-binding Ig-like lectin 9 (Homo sapiens) (Q9Y336 whole entry): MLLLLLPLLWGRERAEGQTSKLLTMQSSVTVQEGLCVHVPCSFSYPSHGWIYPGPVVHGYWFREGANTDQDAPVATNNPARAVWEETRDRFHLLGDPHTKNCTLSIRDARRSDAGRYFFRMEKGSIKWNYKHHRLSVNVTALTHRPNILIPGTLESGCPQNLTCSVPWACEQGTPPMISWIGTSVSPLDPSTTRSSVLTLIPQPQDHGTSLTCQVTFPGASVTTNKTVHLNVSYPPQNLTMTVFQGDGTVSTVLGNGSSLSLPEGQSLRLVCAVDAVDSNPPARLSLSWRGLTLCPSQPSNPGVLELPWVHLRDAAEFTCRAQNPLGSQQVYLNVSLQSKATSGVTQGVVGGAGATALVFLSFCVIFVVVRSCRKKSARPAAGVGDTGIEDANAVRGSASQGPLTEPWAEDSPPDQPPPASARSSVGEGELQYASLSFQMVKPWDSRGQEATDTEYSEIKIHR

One assay has as its target Sialic acid-binding Ig-like lectin 9 (Homo sapiens) (UniProt Q9Y336). The experiment in a line: Hs-Siglec9 ALPHAscreen SOP 20170721. Further details: scale not given: direction of the effect not stated beside the values. The settings on record: 10 µM. A general note: Bead proximity is the source of the signal in Alpha formats.
For the compound `CCc1cnc(CN(C(C)=O)C2CCN(CCc3cnn(C)c3)C2)o1` (stereo not drawn), the Percent Effect is -1.24%.

With `CC(C)c1nnc2n1CC(CNCc1ccncc1)CC2` (stereo not drawn), the Percent Effect was -8.26%.

As to `O=S(=O)(Cc1ccccc1F)NCCN1CCOCC1`, the Percent Effect is -5.08%.

`COc1cc(C(=O)N2CCC(c3n[nH]c(C4CC4)n3)CC2)ccc1C`: the Percent Effect was -3.19%.

Turning to `CC(C)(C)C(=O)NS(=O)(=O)c1ccc(C#N)cc1C(F)(F)F`, the Percent Effect stood at 3.66%.

With `O=C(N1CCCO1)[C@@]12CCO[C@@H]1CCN(C1CCCCC1)C2`, the Percent Effect came to 1.15%.

For `O=C(c1ccccc1-n1cccn1)N1CCCN(c2cccnn2)CC1`, the Percent Effect was 10.5%.

Regarding `Cc1cc(C)n(CC2CCCN2C(=O)c2cnn(C)c2C2CC2)n1` (stereo not drawn), the Percent Effect was determined as 10.3%.

On to `CCC(C)(NCC(=O)Nc1nc(C)cs1)c1nc(C)cs1` (stereo not drawn), for which the Percent Effect was -1.43%.

With `CCOc1nnc(CN2CCC(N(C)Cc3noc(C)n3)C2)s1` (stereo not drawn), the Percent Effect was -14.9%.

`Cc1ccc(=O)n(CC2(O)CCN(Cc3cnc(C)nc3)CC2)n1`: the Percent Effect was -1.5%.

For `O=C(Cn1c(=O)n(Cc2ccco2)c2ncccc21)Nc1ccccn1`, the Percent Effect worked out at 2.6%.

On to `COc1cccc(N2CCN(CC(O)c3cc(C)sc3C)CC2)c1` (stereo not drawn), for which the Percent Effect is -1.22%.

In the case of `CCOCC(=O)NC1(c2cccc(Br)c2)CC1`, the Percent Effect is 9.79%.

For the compound `CCc1noc(C(C)N(C)CC(=O)Nc2ccc(C)cc2)n1` (stereo not drawn), the Percent Effect amounted to 1.79%.

In the case of `CCn1cnnc1CNC(=O)c1cc(Cl)ccc1OC`, the Percent Effect was -1.08%.

Turning to `CCc1nc(CNC(=O)Nc2ccc(C(=O)NC)cc2C)cs1`, the Percent Effect was 18.6%.

`O=C(CCc1cccs1)N1CCC(Nc2cccnn2)CC1`: the Percent Effect amounted to 4.64%.

Take `COCC(=O)N1CCCC1c1cc(Nc2nnc(C)s2)nc(C)n1` (stereo not drawn): the Percent Effect worked out at 10.2%.

For `CCn1ccnc1CN1C[C@@H](CN2CCCC2)[C@@H](CO)C1`, the Percent Effect was 7.12%.

Consider `COc1ccccc1CC(=O)NCc1c(C)nc2cc(=O)[nH]n2c1C`, for which the Percent Effect turned out to be 9.27%.

For the compound `Cc1cc(-c2nnc(SCC(=O)O)n2C(C)c2ccccc2)nn1C` (stereo not drawn), the Percent Effect was determined as 18.6%.

Take `CCOCCOC(C)C(=O)NCc1cn2cc(Br)ccc2n1` (stereo not drawn): the Percent Effect amounted to 0.478%.

In the case of `CCc1nc2n(n1)CC(NCc1nc(C)ccc1O)CC2` (stereo not drawn), the Percent Effect came to 1.6%.

As to `COc1ccccc1CC(=O)NS(C)(=O)=O`, the Percent Effect came to 1.8%.

Take `Cn1ccc(C(=O)NC2CCC23CCN(C(=O)c2ccncc2)CC3)c1` (stereo not drawn): the Percent Effect was 16.4%.

In the case of `O=C1N(c2ccc(F)cc2)Cc2nc(=O)n(Cc3cccc(Cl)c3)n21`, the Percent Effect is 4.81%.

`CNc1oc(-c2cc(S(=O)(=O)N3CCCCCC3)c(C)o2)nc1C#N`: the Percent Effect was 2.42%.

On to `COc1ccc(CN2CCCC3(CCN(c4ccsc4)C3=O)C2)cc1` (stereo not drawn), for which the Percent Effect was 2.16%.

For the compound `CCCc1n[nH]c(C2CN(CCCOc3ccccc3)CCO2)n1` (stereo not drawn), the Percent Effect is 1.64%.

As to `COCCNC(=O)c1sc(Nc2ccc(Cl)cn2)nc1C`, the Percent Effect was found to be 6.95%.

As for `c1ccc(CCN2CCOC(Cn3cccn3)C2)nc1` (stereo not drawn), the Percent Effect was 6.84%.

In the case of `CC1=Nc2c(c(=O)[nH]n2C(C)C)C(c2ccccc2)S1` (stereo not drawn), the Percent Effect stood at 5.15%.

Consider `CCCS(=O)(=O)N1CCO[C@H]2[C@H](OCc3ccccn3)CC[C@@H]21`, for which the Percent Effect was -1.28%.

In the case of `Cc1nn(C)c(C)c1C1CCCN1C(=O)CCNc1ncccn1` (stereo not drawn), the Percent Effect was determined as 11.3%.

As for `Cn1c(Cn2ccnc2)nnc1C1CCCN(C2CCCCC2)C1` (stereo not drawn), the Percent Effect was found to be 1.26%.

Regarding `Cc1cc(N2CCN(C(=O)c3cc(Cl)c[nH]3)CC2)nc(N)n1`, the Percent Effect was 13.8%.

On to `CCNc1cc2c(nn1)CCN(C(=O)c1ccc(NC3CC3)nc1)C2`, for which the Percent Effect worked out at 11.3%.

Consider `Cc1cn2c(n1)CCC(NC(=O)CCn1ccnn1)C2` (stereo not drawn), for which the Percent Effect is -3.07%.

The test system of a further assay is Trypanosoma cruzi. Briefly: Trypanosoma cruzi phosphomannomutase and mannose-1-phosphate guanylyltransferase assay. It is filed as functional. Further details: scale not given: direction of the effect not stated beside the values. Particulars: 10 µM.
As for `CCc1cnc(CN(C(C)=O)C2CCN(CCc3cnn(C)c3)C2)o1` (stereo not drawn), the Percent Effect was -1.21%.

In the case of `CC(C)c1nnc2n1CC(CNCc1ccncc1)CC2` (stereo not drawn), the Percent Effect was -3.21%.

In the case of `O=S(=O)(Cc1ccccc1F)NCCN1CCOCC1`, the Percent Effect was -3.02%.

For `COc1cc(C(=O)N2CCC(c3n[nH]c(C4CC4)n3)CC2)ccc1C`, the Percent Effect is -1.33%.

For `CC(C)(C)C(=O)NS(=O)(=O)c1ccc(C#N)cc1C(F)(F)F`, the Percent Effect is -0.849%.

Take `O=C(N1CCCO1)[C@@]12CCO[C@@H]1CCN(C1CCCCC1)C2`: the Percent Effect came out at 0%.

Turning to `O=C(c1ccccc1-n1cccn1)N1CCCN(c2cccnn2)CC1`, the Percent Effect is -0.294%.

For the compound `Cc1cc(C)n(CC2CCCN2C(=O)c2cnn(C)c2C2CC2)n1` (stereo not drawn), the Percent Effect amounted to 0.65%.

For the compound `CCC(C)(NCC(=O)Nc1nc(C)cs1)c1nc(C)cs1` (stereo not drawn), the Percent Effect is -3.62%.

Regarding `CCOc1nnc(CN2CCC(N(C)Cc3noc(C)n3)C2)s1` (stereo not drawn), the Percent Effect was -9.06%.

`Cc1ccc(=O)n(CC2(O)CCN(Cc3cnc(C)nc3)CC2)n1`: the Percent Effect is -2.96%.

`O=C(Cn1c(=O)n(Cc2ccco2)c2ncccc21)Nc1ccccn1`: the Percent Effect was -6.13%.

Take `COc1cccc(N2CCN(CC(O)c3cc(C)sc3C)CC2)c1` (stereo not drawn): the Percent Effect came out at 2.77%.

For `CCOCC(=O)NC1(c2cccc(Br)c2)CC1`, the Percent Effect is -3.67%.

In the case of `CCc1noc(C(C)N(C)CC(=O)Nc2ccc(C)cc2)n1` (stereo not drawn), the Percent Effect was -2.55%.

For `CCn1cnnc1CNC(=O)c1cc(Cl)ccc1OC`, the Percent Effect was -2.56%.

Regarding `CCc1nc(CNC(=O)Nc2ccc(C(=O)NC)cc2C)cs1`, the Percent Effect was determined as 8.28%.

With `O=C(CCc1cccs1)N1CCC(Nc2cccnn2)CC1`, the Percent Effect came out at 8.87%.

In the case of `COCC(=O)N1CCCC1c1cc(Nc2nnc(C)s2)nc(C)n1` (stereo not drawn), the Percent Effect stood at 7.09%.

On to `CCn1ccnc1CN1C[C@@H](CN2CCCC2)[C@@H](CO)C1`, for which the Percent Effect is -4.44%.

With `COc1ccccc1CC(=O)NCc1c(C)nc2cc(=O)[nH]n2c1C`, the Percent Effect is 3.01%.

Consider `Cc1cc(-c2nnc(SCC(=O)O)n2C(C)c2ccccc2)nn1C` (stereo not drawn), for which the Percent Effect was 6.32%.

Take `CCOCCOC(C)C(=O)NCc1cn2cc(Br)ccc2n1` (stereo not drawn): the Percent Effect is 1.27%.

Turning to `CCc1nc2n(n1)CC(NCc1nc(C)ccc1O)CC2` (stereo not drawn), the Percent Effect was 5.16%.

Take `COc1ccccc1CC(=O)NS(C)(=O)=O`: the Percent Effect was -1.87%.

Regarding `Cn1ccc(C(=O)NC2CCC23CCN(C(=O)c2ccncc2)CC3)c1` (stereo not drawn), the Percent Effect is -3.17%.

Turning to `O=C1N(c2ccc(F)cc2)Cc2nc(=O)n(Cc3cccc(Cl)c3)n21`, the Percent Effect was -5.11%.

Regarding `CNc1oc(-c2cc(S(=O)(=O)N3CCCCCC3)c(C)o2)nc1C#N`, the Percent Effect is 5.5%.

For `COc1ccc(CN2CCCC3(CCN(c4ccsc4)C3=O)C2)cc1` (stereo not drawn), the Percent Effect is -5.32%.

Turning to `CCCc1n[nH]c(C2CN(CCCOc3ccccc3)CCO2)n1` (stereo not drawn), the Percent Effect was -1.74%.

For `COCCNC(=O)c1sc(Nc2ccc(Cl)cn2)nc1C`, the Percent Effect amounted to 0.589%.

Take `c1ccc(CCN2CCOC(Cn3cccn3)C2)nc1` (stereo not drawn): the Percent Effect was found to be 7.54%.

In the case of `CC1=Nc2c(c(=O)[nH]n2C(C)C)C(c2ccccc2)S1` (stereo not drawn), the Percent Effect was -0.786%.

In the case of `CCCS(=O)(=O)N1CCO[C@H]2[C@H](OCc3ccccn3)CC[C@@H]21`, the Percent Effect is -0.977%.

Take `Cc1nn(C)c(C)c1C1CCCN1C(=O)CCNc1ncccn1` (stereo not drawn): the Percent Effect came to 5.32%.

In the case of `Cn1c(Cn2ccnc2)nnc1C1CCCN(C2CCCCC2)C1` (stereo not drawn), the Percent Effect came out at 1.93%.

In the case of `Cc1cc(N2CCN(C(=O)c3cc(Cl)c[nH]3)CC2)nc(N)n1`, the Percent Effect came to 5.36%.

Take `CCNc1cc2c(nn1)CCN(C(=O)c1ccc(NC3CC3)nc1)C2`: the Percent Effect came out at 3.38%.

As for `Cc1cn2c(n1)CCC(NC(=O)CCn1ccnn1)C2` (stereo not drawn), the Percent Effect is -3.08%.
